Assay results: PubChem BioAssay AID1851 (National Center for Advancing Translational Sciences (NCATS), 2009)
“And” between values parts separate entries of the source, which are not always exact repeats. Equal values may be shown once. Screen size: about 16,000 compounds; about 5,800 (36%) were called active. Not shown: some 23% with an inconclusive outcome. Calls follow the shape of the dose curve; as a rule, active = well fitted curve in the direction sought with a large enough effect; inconclusive = small, poorly fitted or top-dose-only effect, or effect the other way; inactive = no such curve, though single readings can be large or run the other way. Some of the results follow.

Molecular target: Cytochrome P450 2C19 (Homo sapiens) (UniProt P33261)
Sequence (P33261 whole entry, looked up): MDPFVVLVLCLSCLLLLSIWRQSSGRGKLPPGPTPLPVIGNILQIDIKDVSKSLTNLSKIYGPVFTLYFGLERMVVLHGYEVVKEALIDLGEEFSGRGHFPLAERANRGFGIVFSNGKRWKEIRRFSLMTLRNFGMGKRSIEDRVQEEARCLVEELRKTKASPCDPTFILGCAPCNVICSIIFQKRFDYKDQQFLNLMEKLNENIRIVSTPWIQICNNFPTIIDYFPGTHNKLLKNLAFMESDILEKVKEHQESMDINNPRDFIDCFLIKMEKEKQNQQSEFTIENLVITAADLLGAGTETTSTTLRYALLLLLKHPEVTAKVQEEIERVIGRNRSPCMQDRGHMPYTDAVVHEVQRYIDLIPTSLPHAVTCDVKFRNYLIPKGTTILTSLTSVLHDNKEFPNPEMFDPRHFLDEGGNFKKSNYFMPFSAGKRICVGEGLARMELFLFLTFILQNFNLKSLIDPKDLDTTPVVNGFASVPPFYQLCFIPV
Test: Cytochrome panel assay with activity outcomes
Conditions: recombinant CYP, pro-luciferin dealkylation, luminescence, p450-cyp2c19; series mostly up to 57.1 µM; activity, negative = inhibition: at the top concentration
% is scaled to controls: 0 for no effect and ±100 for the full control effect.

Structure (SMILES)	activity, negative = inhibition	AC50
O=C(O)[C@H]1CCCNC1	-20.1% (inactive)	–
Cc1oc(-c2cccs2)[n+]([O-])c1C	14.9% (inactive)	–
COCCn1c(=O)c(-c2ccc(F)cc2)nc2cncnc21	-31.8% (inactive)	–
CO[C@H]1COC(=O)C/C=C\[C@@H](C)COC(=O)[C@@H](CCSC)NC(=O)C/C=C\[C@@H]1C	-53.8% [at 11.4 µM] (inactive) and -16.1% [at 11.4 µM] (inactive)	–
Cc1ccc(OCCNC(=O)c2cncc(Br)c2)cc1C	–	6.31 µM (active)
Cc1cccc(N2CC(O)=C(c3nc4ccccc4n3C)C2=N)c1	-26% (inactive)	–
CCC1OC23CCCCC2C(C#N)(C(=N)O3)C1(C#N)C#N (stereo not drawn)	–	17.8 µM (active)
CC(C)CO/N=C1/C[C@@H](O)[C@@H](O)[C@@H]2[C@@H]3C(=O)N(C[C@@H]4CCCO4)C(=O)[C@H]3CC[C@H]12	24.8% [at 11.4 µM] (inactive)	–
C/C(=N/NC(=O)Cc1cccn1C)c1ccccc1	–	10 µM (active)
CCn1c(-c2ccc(N(C)C)cc2)nc2ccccc21	–	39.8 µM (active)
Cc1cc(C(F)(F)F)n2nc(-c3cnn(C)c3C(F)(F)F)cc2n1	–	2.82 µM (active)
CC1=CC(=O)N(c2cccc(C(F)(F)F)c2)C1c1ccc(Cl)cc1 (stereo not drawn)	–	2.24 µM (active)
COC(=O)c1ccc(NC(=O)c2ccccc2NS(=O)(=O)c2ccccc2)cc1	–	3.98 µM (active)
CC1=NCC[N@@+]1(CCc1ccccc1)Cc1ccccc1	32.9% [at 11.4 µM] (inactive)	–
CCCCNC(=O)C(=O)NC(C)CCc1ccccc1 (stereo not drawn)	–	14.1 µM (active)
C[N+](C)(C)c1cc2c(nn1)Nc1ccccc1S2	-41.4% [at 11.4 µM] (inactive)	–
Cc1ccc(NC(=O)c2ccc(CSc3nnc(-c4ccncc4)n3C)cc2)cc1	8.7% (inactive)	–
COc1cccc(Cn2c(=O)c(-c3cccs3)nc3cnc(N4CCNCC4)nc32)c1	–	31.6 µM (active)
CN(Cc1cc(C(C)(C)C)cc(Br)c1O)Cc1cc(C(C)(C)C)cc(Br)c1O	–	3.16 µM (active)
CC(C)N1CCN(c2ccc(OC[C@@H]3CO[C@@](Cn4cncn4)(c4ccc(Cl)cc4Cl)O3)cc2)CC1	7.39% [at 25.6 µM] (inactive)	–
N#CC(=C(/N)Sc1ccccc1N)/C(C#N)=C(/N)Sc1ccccc1N	-43% (inactive)	–
O=c1c2ccccc2nnn1CSc1nnnn1-c1ccccc1	–	7.94 µM (active)
Nc1nc2c(C(=O)NCc3cccs3)nnn2c2cccc(Cl)c12	12.5% [at 11.4 µM] (inactive)	–
Cc1ccccc1-c1cc(NCc2cccnc2)ncn1	–	10 µM (active)

Structure (SMILES)	activity, negative = inhibition	AC50
Cc1ccc(C)c(NC(=O)C2CC3c4ccccc4C2c2ccccc23)c1 (stereo not drawn)	–	20 µM (active)
COc1ccc(/C=C(\C#N)C(N)=O)c(OC)c1	6.18% [at 11.4 µM] (inactive)	–
O=C(c1ccccc1)c1ccc(OCC(O)CN2CCN(Cc3ccccc3)CC2)cc1 (stereo not drawn)	–	4.47 µM (active)
Cn1c(=O)c2c(ncn2CC(COCc2ccccc2Cl)OCc2ccccc2Cl)n(C)c1=O (stereo not drawn)	–	8.91 µM (active)
Cc1cccc(Oc2ncc(-c3ccc(Cl)cc3)cn2)c1C	–	14.1 µM (active)
COc1ccc2c(c1)CCc1c(C(=O)N3CCCCCC3)noc1-2	–	11.2 µM (active)
COC(=O)c1c(NC(C)=O)sc(Cc2ccccc2)c1C	–	4.47 µM (active)
COC(=O)C/C=C\[C@@H](C)[C@@H](/C=N\O[C@@H](C)CN1CCCCc2nc(C)c(C)cc21)NS(=O)(=O)c1ccc(C)cc1	-9.76% [at 11.4 µM] (inactive)	–
COc1ccc2c(Cl)c(-c3nnco3)sc2c1	–	7.94 µM (active)
O=C(CCN1CCN(CC(=O)Nc2ccccc2Cl)CC1)Nc1ccccc1F	–	2.51 µM (active)
Cc1ccc(S(=O)(=O)NC(=O)OC23COCN2COC3)cc1	12.8% [at 11.4 µM] (inactive)	–
c1ccc2c(c1)CCCc1cc(NCCN3CCOCC3)nnc1-2	38% [at 25.6 µM] (inactive)	–
COc1cc(C)nc(N2CCCC(C(=O)Nc3cc(Cl)ccc3OC)C2)n1 (stereo not drawn)	–	0.126 µM (active)
O=C(O)/C=C\C(=O)N1Cc2cc3ccccc3nc2C1	21.9% [at 11.4 µM] (inactive)	–
O=C(O)/C=C\C=C/c1ccc2c(c1)OCO2	23.6% [at 11.4 µM] (inactive)	–
CCn1ncc(/C=C/C(=O)NCc2cn(C)nc2C)c1C	-1.07% (inactive)	–
CCn1cc(C(=O)O)c(=O)c2cc(F)c(N3CCNCC3)nc21	-12% [at 25.6 µM] (inactive)	–
CNc1csc(C)c(C)c1=O	–	28.2 µM (active)
COc1ccc(NC(=O)C2(c3ccc(NC(=O)c4ccc(C)cc4)cc3)CCCC2)cc1	23.1% (inactive)	–
O=C1CC[C@](CCc2nc3ccccc3[nH]2)(c2ccccc2)C(=O)N1	-21.5% [at 11.4 µM] (inactive)	–
CC(C)(C)c1ccc(C(=O)N2CCC(C(=O)NCCC3=CCCCC3)CC2)cc1	–	15.8 µM (active)
C[N+]1(C)CCC(=C(c2ccccc2)c2ccccc2)CC1	3.56% [at 25.6 µM] (inactive)	–
Cc1nc(N=Nc2cc(S(=O)(=O)O)ccc2S(=O)(=O)O)c(COP(=O)(O)O)c(C=O)c1O	-31.8% (inactive)	–
NC(=O)c1ccc([N+](=O)[O-])cc1SCc1ccccc1	–	10 µM (active)
